High-throughput results as filed in PubChem BioAssay.
HepG2 tox: qHTS for Inhibitors of TGF-b: Cytotox Counterscreen | AID 588856, 2011 | HepG2 CAGA-GFP viability, ATP luminescence, 18 h | Potency, µM (doses to about 46.1 µM), for the others: at the highest dose activity change, negative = cytotoxicity, most hits filed as cytotoxic | 410,000 tested, 0.76% active
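HepG2 CAGA-GFP cells (1000/well, DMEM with 1% FBS) received compound, then TGF-beta at 500 pg/mL final, and were incubated 18 hours at 37 degrees C. Viability was read by CellTiter-Glo luminescence. Media-only wells were set as complete cell-killing and DMSO as no toxicity.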
TDP1 cell CPT: qHTS for Inhibitors of human tyrosyl-DNA phosphodiesterase 1 (TDP1): qHTS in cells in presence of CPT. Potency, µM (series often up to 46.2 µM), without a hit: at the highest dose activity change, negative = growth inhibition, actives largely listed as inhibitors. chicken DT40 Tdp1-/-;hTDP1 cells + 20 nM CPT, ATP luminescence, 48 h. AID 686979, 2013. 420,000 tested, 12% active; further: on the % scale 0 is the no-effect control and ±100 the full control effect; nearly all actives have a fitted effect of over 55% in size
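Cell growth measured by CellTiter-Glo luminescence after a minimum 48 h, 37 C compound exposure with 20 nM CPT in Tdp1-knockout DT40 cells stably expressing hTDP1, seeded 400/well; qHTS titration format.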
TGFb SMAD3 inh: qHTS for Inhibitors of TGF-b; HepG2 CAGA-GFP TGF-b/SMAD3 reporter, GFP fluorescence, 18 h; TGF-beta stimulated, 500 pg/mL final; Potency, µM (doses to about 46.1 µM), for the others: at the top dose activity, negative = inhibition, hits mostly inhibitors; 410,000 tested, 1.2% active; AID 588855, 2011; further: on the % scale 0 is the no-effect control and ±100 the full control effect; nearly all actives have a fitted effect of over 65% in size
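TGF-beta reporter screen: HEPG2 CAGA-GFP, 1% FBS, 500 pg/mL TGF-beta final, 18 h; per-cell GFP summed per well; curves fitted and categorized by class.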
TDP1 cell noCPT: qHTS for Inhibitors of human tyrosyl-DNA phosphodiesterase 1 (TDP1): qHTS in cells in absence of CPT | DT40 Tdp1-/- hTDP1 cells, no CPT, ATP luminescence, 48 h | Potency, µM (titrated, usually from 46.2 µM), without a hit: top-dose activity change, negative = growth inhibition, hits mostly inhibitors | 420,000 tested, 15% active | AID 686978, 2013; further: on the % scale 0 is the no-effect control and ±100 the full control effect; nearly all actives have a fitted effect of over 55% in size
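No-CPT arm: Tdp1-/-;hTDP1 DT40 cells (400/well) plus compounds, incubated ≥48 hr at 37 °C. Readout CellTiter-Glo luminescence.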
HT1080 IDH1KD tx: qHTS for induction of synthetic lethality in tumor cells producing 2HG: qHTS for the HT-1080-IDH1KD cell line; HT-1080 IDH1 knockdown viability, ATP luminescence, 48 h; Potency, µM (series often up to 46.1 µM), for inactives: at the highest dose activity, negative = toxicity, most hits filed as cytotoxic; 360,000 tested, 2% active; AID 686971, 2013;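 further: 0% = DMSO wells and -100% = cell-free medium wells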
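CellTiter-Glo luminescence after 48 h compound exposure at 37 degrees C of IDH1-knockdown HT-1080 cells in 5% FBS RPMI. %Activity scaled between DMSO wells and cell-free media wells, with curves fitted and assigned curve classes.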
HT1080-NT tox: qHTS for induction of synthetic lethality in tumor cells producing 2HG: qHTS for the HT-1080-NT fibrosarcoma cell line; Potency, µM (highest dose often 46.1 µM), inactives show top-dose activity, negative = less viability, most hits filed as cytotoxic; 360,000 tested, 1.6% active; HT-1080-NT fibrosarcoma viability, CellTiter-Glo ATP luminescence, 48 h;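 further: NT is the 2HG producing partner of a matched IDH1 knockdown line; 0% = DMSO-treated cells and -100% = media-only wells without cells; nearly all actives have a fitted effect of over 55% in size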
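Fibrosarcoma NT cells, 750 per well in 5% FBS RPMI, were exposed to compound for 48 hours. Viability: CellTiter-Glo luminescence.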
* marks the source's active call; other numbers are inactive results; ? = inconclusive; · = not tested or not shown; [ ] = remark or other dose. Compounds with a hit are over-represented: about 17% of the library has one in this group of screens. The call rests on the fitted dose curve; in most records, active means well fitted curve in the direction sought with a large enough effect; inconclusive means small, poorly fitted or top-dose-only effect, or another doubt; inactive means no such curve, though single readings can be large; an effect the other way counts as inactive or inconclusive. Potency means the concentration at half of the fitted maximal effect.

SMILES	HepG2 tox	TDP1 cell CPT	TGFb SMAD3 inh	TDP1 cell noCPT	HT1080 IDH1KD tx	HT1080-NT tox
COC(=O)C1OC(=O)C2OC23[C@]2(C)C(OC(C)=O)CC4C(C)(C)C(=O)CC[C@]4(C)C2CC[C@@]13C (some centres not stated)	·	-2%	·	3%	·	·
COC(=O)N/N=C/c1cc(N=Nc2ccccc2)ccc1O	5%	?	6%	?	-5%	-23%
COc1ccc(CCNC(=O)Cc2c(Cl)cccc2Cl)cc1	0%	2%	0%	-10%	3%	1%
Cc1ccc(S(=O)(=O)N2CCCCC2)cc1NC(=O)COC(=O)c1cccc(O)c1	11µM*	-27%	9%	-12%	3%	0%
CC(C)(C)c1ccc(C(=O)NCC(c2ccco2)S(=O)(=O)c2ccccc2)cc1 (configuration not stated)	-25%	18µM*	-20%	23µM*	·	·
NC(=O)c1c(N)sc2c1CCCC2	12%	-4%	-1%	6%	18%	14%
N#Cc1c(NC(=O)C2CCCO2)sc2c1CCCCCC2 (configuration not stated)	4%	-4%	-8%	-23%	11%	5%
Cc1ccc(CN2C(=O)CC(c3ccc(Cl)cc3)c3c(C)nn(-c4nc(C)cc(C)n4)c32)cc1 (configuration not stated)	-27%	?	-10%	21µM*	·	·
O=C(NCc1ccc(F)cc1)c1[nH]c(C(F)(F)F)nc1-c1ccccc1	-18%	-26%	-31%	?	-15%	-22%
CCOC(=O)C1CCN(c2nc3c(S(=O)(=O)c4ccc(C)c(C)c4)nnn3c3ccc(Cl)cc23)CC1	5%	?	-2%	?	·	·
Cc1ccc(Cc2c(-c3ccccc3)nc3ccc(Br)cn23)cc1	-30%	?	?	?	-1%	-18%
COCCCNC(=O)c1c(NC(=O)Cc2coc3cc(C)ccc23)sc2c1CCCC2	-53%	16µM*	-15%	16µM*	·	·
CC(C)(C)n1ncc2c(=O)n(Cc3ccc(C(F)(F)F)cc3)cnc21	-33%	·	-23%	·	·	·
Cc1nc2ccc(NC(=O)c3cc([N+](=O)[O-])cc([N+](=O)[O-])c3Cl)cc2s1	-10%	5.2µM*	?	6.5µM*	-17%	7%
O=C(COc1ccc(Cl)cc1)NCC(c1ccco1)S(=O)(=O)c1ccccc1 (configuration not stated)	-1%	?	?	21µM*	·	·
O=C(NCc1ccc2[nH]c3c(c2c1)CCCC3)c1ccc(S(=O)(=O)N2CCCCC2)cc1	-5%	-3%	-8%	-28%	-3%	-1%
Cn1nnnc1SCCNCc1ccccc1Cl	5%	8%	-11%	4%	·	·
COc1cccc(CNC(=O)c2ccc(NC(=O)N3CCCCc4ccccc43)cc2)c1	-37%	?	-11%	21µM*	·	·
COc1ccc(CCNC(=O)Cn2c(=O)nc(-c3ccccc3)c3ccccc32)cc1OC	-72%	-10%	-13%	-25%	·	·
Cc1ccc(NC(=O)c2nc[nH]c2C(=O)NCCCCCNC(=O)OC(C)(C)C)cc1	-55%	?	?	16µM*	-28%	?
COc1ccc(C(=O)NCCSc2c[nH]c3ccccc23)cc1OC	-21%	?	-23%	21µM*	·	·
Cc1ccc(-c2nnc(SCC(=O)c3ccc(Cl)cc3)n2-c2ccccc2)cc1	1%	4.6µM*	2%	8.2µM*	·	·
Cc1ccc(S(=O)(=O)C(CNC(=O)C(=O)NCCc2ccc(F)cc2)c2cccs2)cc1 (configuration not stated)	-23%	?	-23%	16µM*	·	·
Cc1nc2c(Cl)cccc2c2c1CC(CBr)O2 (configuration not stated)	9%	15µM*	-2%	?	-9%	-8%
CC(C)(C)c1nc2c(s1)CCc1onc(-c3ccc(Cl)cc3)c1-2	2%	6%	11%	1%	2%	-3%
SMILES	HepG2 tox	TDP1 cell CPT	TGFb SMAD3 inh	TDP1 cell noCPT	HT1080 IDH1KD tx	HT1080-NT tox
Cc1cc(C)n2nc(-c3ccc(Cl)cc3)cc2n1	-75%	?	-12%	?	-5%	-12%
CC(c1ccccn1)N(C)C(=O)c1ccc2nc(Cc3ccccc3F)oc2c1 (configuration not stated)	0%	-12%	9%	?	1%	5%
Cc1cccc(NC(=O)c2ccc([N+](=O)[O-])o2)c1C	-40%	?	?	?	18µM*	23µM*
Cc1nc(NC(=O)CSc2nnc(Cn3nnc4ccccc43)n2C)sc1C	27%	-7%	-8%	?	9%	16%
COc1ccc(Cl)cc1NC(=O)c1c(C(=O)Nc2cccc(C)c2C)sc2nc(C)cc(=O)n12	2%	?	12%	21µM*	·	·
CCC(Oc1ccccc1)C(=O)Nc1ccc(S(=O)(=O)Nc2cc(C)on2)cc1 (configuration not stated)	-2%	-9%	7%	-11%	5%	3%
C[C@@]12C(=O)Nc3ccc(Br)cc3C(=O)N1[C@H]1c3ccccc3OC[C@@H]1[C@@H]2c1ccccc1	-14%	?	4%	?	-13%	-3%
COc1ccc(OCC(=O)N2CCN(S(=O)(=O)c3ccc4c(c3)OCCO4)CC2)cc1	31%	?	0%	?	-7%	-8%
COc1ccc(-c2nnc(N3CCC(C)CC3)c3ccccc23)cc1	-2%	?	-2%	16µM*	9%	7%
